# An excerpt weighted towards active compounds, which were near 17% of everything screened.
# ATXN2 expr inh – reduces ATXN2 reporter expression in HEK-293 cells. Potency, µM (doses to about 57 µM), for inactives: at the highest dose activity change, negative = inhibition, usual class: inhibitors. HEK-293 ATXN2-luciferase reporter, luminescence, 24 h. actives 0.72% (n = 360,000). AID 1745845; note: % is set by controls: 0 for no effect and ±100 for the full control effect; nearly all actives have a fitted effect of over 55% in size
#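 qHTS (up to 57 uM final) was run with 24 h compound exposure of reporter cells at 37 °C. Each well was multiplexed: SteadyGlo luminescence measured ATXN2-luciferase expression after a fluorogenic Gly-Phe-AFC viability readout (25 uM final).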
# S2 tox – viability counter-screen for ATXN expression inhibitors. AID 651635. actives 0.49% (n = 400,000). Potency, µM (titrated, usually from 56.7 µM), hits mostly cytotoxic. S2 cells (HEK-293 line with an ATXN2-luciferase reporter) viability, CellTiter-Fluor protease fluorescence, 24 h; note: nearly all actives have a fitted effect of over 40% in size
# DT40 TDP1 CPT – growth inhibition of DT40 Tdp1-/-;hTDP1 cells with camptothecin (screen for TDP1 inhibitors) | chicken DT40 Tdp1-/-;hTDP1 cells + 20 nM CPT, ATP luminescence, 48 h | Potency, µM (top dose mostly 46.2 µM), for the others: at the highest dose activity change, negative = growth inhibition, most hits filed as inhibitors | actives 12% (n = 420,000) | AID 686979; note: % is set by controls: 0 for no effect and ±100 for the full control effect; nearly all actives have a fitted effect of over 55% in size
#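 Chicken DT40 Tdp1-/- cells stably complemented with human TDP1 were seeded at 400 cells/well in medium containing 20 nM camptothecin, exposed to pin-transferred compounds, and grown at 37 °C for at least 48 hr. Viability was read as ATP luminescence.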
# TDP1 cell noCPT – qHTS for Inhibitors of human tyrosyl-DNA phosphodiesterase 1 (TDP1): qHTS in cells in absence of CPT | actives 15% (n = 420,000) | DT40 Tdp1-/- hTDP1 cells, no CPT, ATP luminescence, 48 h | Potency, µM (series often up to 46.2 µM), inactives show at the highest dose activity change, negative = growth inhibition, actives largely listed as inhibitors | AID 686978, 2013; note: % is set by controls: 0 for no effect and ±100 for the full control effect; nearly all actives have a fitted effect of over 55% in size
#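 Luminescent ATP content (CellTiter-Glo) served as the growth readout. Knockout chicken DT40 cells expressing human TDP1 were exposed to compounds without camptothecin for a minimum 48 hr at 37 °C.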
# HepG2 viability – counter-screen for TGF-b inhibitors: cytotoxicity in HepG2 cells | HepG2 CAGA-GFP viability, ATP luminescence, 18 h | Potency, µM (doses to about 46.1 µM), for inactives: top-dose activity change, negative = cytotoxicity, actives largely listed as cytotoxic | actives 0.76% (n = 410,000) | AID 588856
#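 CellTiter-Glo luminescence gave cytotoxicity after 18 hours at 37 degrees C. The cells were HepG2 CAGA-GFP in 1% FBS DMEM, stimulated with 500 pg/mL TGF-beta after compound addition. %Activity was normalised to no-cell wells (complete cell-killing) and DMSO (no toxicity), and curves were fitted and classified.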
# TGFb inhibitor – TGF-b pathway inhibition; actives 1.2% (n = 410,000); Potency, µM (top dose mostly 46.1 µM), without a hit: at the highest dose activity, negative = inhibition, actives largely listed as inhibitors; HepG2 CAGA-GFP TGF-b/SMAD3 reporter, GFP fluorescence, 18 h; TGF-beta stimulated, 500 pg/mL final; note: % is set by controls: 0 for no effect and ±100 for the full control effect; nearly all actives have a fitted effect of over 65% in size
#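 Read-out: total well GFP (ex488/em500-530) summed from mean per-cell fluorescence. Cells: HEPG2 CAGA-GFP, 1% FBS DMEM, 18 h at 37 degrees C with 500 pg/mL final TGF-beta. Unstimulated wells served as the full-inhibition control; stimulated DMSO wells = 0%.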
# * = called active by the depositor; i = inactive; ? = inconclusive; . = no result given; [ ] = dose if it differs, or a comment. Calls come from the whole dose curve; as a rule, active = well fitted curve in the direction sought with a large enough effect; inconclusive = small, poorly fitted or top-dose-only effect, or another doubt; inactive = no such curve, though single readings can be large; an effect the other way counts as inactive or inconclusive. Potency is the fitted concentration of half-maximal effect.
SMILES,ATXN2 expr inh,S2 tox,DT40 TDP1 CPT,TDP1 cell noCPT,HepG2 viability,TGFb inhibitor
COc1ccc(-c2oc(=O)c3cc(OC)c(OC)cc3c2-c2cc(F)cc(OC)c2)cc1,-5%,i,?,18µM*,-12%,15%
COc1cccc(/C=N/Nc2nc3ccccc3[nH]2)c1O,.,?,18µM*,23µM*,-76%,3.2µM*
O=C(Nc1ncccc1O)c1ccc(S(=O)(=O)Nc2ccccc2)cc1,80%,i,5.2µM*,5.2µM*,-19%,-6%
c1cc2c3c(c1)c1c(n3CCNC2)CCCC1,.,.,?,24µM*,.,.
CC(C(=O)O)n1c2ccccc2c2cnn(C)c(=O)c21 (centres undefined),7%,i,-21%,20%,0%,6%
Cc1cc(Cl)c(Cl)cc1S(=O)(=O)NCCCn1ccnc1,-22%,i,-25%,?,-32%,?
CCCOP(=O)(OCCC)c1c([N+](=O)[O-])cc(C(F)(F)F)cc1[N+](=O)[O-],0%,i,?,18µM*,-53%,?
O=C(COC(=O)c1cc2ccccc2oc1=O)c1cccc([N+](=O)[O-])c1,3%,i,-8%,-20%,10%,0%
CC(=O)N1c2ccc(S(=O)(=O)N3CCC(C(=O)NCc4ccc(Cl)cc4)CC3)cc2CC1C (centres undefined),-20%,i,18µM*,?,-22%,?
COc1cccc(CN(C)S(=O)(=O)c2ccccc2Br)c1,2%,i,-8%,-22%,-10%,-10%
O=C(Cn1nc(Cc2cccnc2)c2ccccc2c1=O)Nc1ccc(F)c(Cl)c1,.,.,-8%,16µM*,-25%,?
CCOC(=O)/C(=N\Nc1cc(Cl)ccc1Cl)N1CCN(CC)CC1,-13%,i,21µM*,?,-26%,-29%
O=C1N=C(N2CCCC2)S/C1=C\C=C\c1ccccc1,.,i,-3%,-28%,-17%,-6%
COc1ccc(Cl)cc1Nc1ccc2cc(S(=O)(=O)N3CCCCC3)ccc2n1,-13%,?,?,?,-9%,-17%
Cc1ccc(C)c(N2CCN(C(=O)c3nn(C)c4c3CS(=O)(=O)c3ccccc3-4)CC2)c1,?,i,23µM*,23µM*,-24%,?
O=C(CSc1nnc(CCCN2C(=O)c3cccc4cccc(c34)C2=O)n1-c1ccccc1)NCCCN1CCOCC1,6%,i,27%,-3%,25%,17%
OCC1(Cc2ccccc2)CCN(Cc2ccc(C(F)(F)F)cc2)CC1,-38%,i,23µM*,18µM*,-63%,?
CCN(CC)S(=O)(=O)c1ccc(N2CCN(CCOc3ccc(OC)cc3)CC2)nc1,?,i,18µM*,21µM*,-24%,-2%
COc1ccc(OC)c(CCNC(=O)c2nn(C)c3c2CSc2ccccc2-3)c1,.,.,?,?,-29%,-14%
COc1ccc(N2CCN(C(=O)CCS(=O)(=O)c3ccc4c(c3)NC(=O)C(C)S4)CC2)cc1 (centres undefined),-26%,i,?,10µM*,-7%,-26%
N#C/C(=C\c1ccc(-c2ccc([N+](=O)[O-])cc2)o1)C(=O)Nc1nc(-c2cccs2)cs1,1%,i,?,?,-2%,-10%
Cc1cccc(CN2CCN(CC(=O)Nc3c(C)cccc3C)S2(=O)=O)c1,.,.,?,16µM*,-17%,-56%
N=c1n(CCO)c2ccccc2n1CCOc1ccccc1,-13%,i,?,?,-4%,-7%
CCOc1ccc(-c2cc3cc(OC)c(OC)cc3c(C)n2)cc1,-4%[11.3 µM],i,-28%,?,-2%,24%
COc1cc(/C=C2\C=Cc3ccccc32)ccc1N(C)C,.,.,?,?,-16%,-10%
SMILES,ATXN2 expr inh,S2 tox,DT40 TDP1 CPT,TDP1 cell noCPT,HepG2 viability,TGFb inhibitor
Cc1ccc(-c2csc(NC(=O)c3ccccc3F)c2C(=O)O)cc1,.,i,?,21µM*,-21%,2%
CCOc1cc(CNC2CCCC2)ccc1OCc1ccccc1Cl,.,?,13µM*,21µM*,-92%,?
Cc1cc(N/N=C/c2ccccc2O)c2ccccc2n1,16µM*,?,16µM*,16µM*,-39%,?
CC(C)(Oc1ccc(Cl)cc1)C(=O)OCCCOC(=O)C(C)(C)Oc1ccc(Cl)cc1,-11%,i,.,.,.,.
COc1ccc(-c2cn3nc(N4CCC(C(=O)NCc5ccccc5F)CC4)sc3n2)cc1,.,.,?,?,-9%,0%
O=C(C[n+]1ccc(Cl)c2ccc(Cl)cc21)c1ccc(F)cc1,.,.,10µM*,3.5µM*,-7%,-10%
CCCN1C(C(=O)c2ccccc2)=C(OC(=O)COc2ccccc2)c2ccccc2S1(=O)=O,.,.,4.1µM*,4.1µM*,-24%,?
N#Cc1ccc(N2CCN(C(=O)c3cccs3)CC2)c(F)c1,-3%,i,-13%,?,-7%,0%
CCOc1ccccc1CNn1cnnc1SCC(=O)NC(C)(C)C,.,i,3%,-2%,-67%,1%
CN(C)CCCN(C(=O)c1ccc2c(c1)CCCC2)c1nc2ccc(F)cc2s1,1%,i,21µM*,16µM*,-117%,?
COc1cccc(CNC(=O)c2cccc(S(=O)(=O)N3CCN(Cc4ccccc4)CC3)c2)c1,-4%,?,-9%,-18%,-9%,-11%
COc1cc(S(=O)(=O)Nc2ccccc2C(=O)N2CCCC2)ccc1NC(C)=O,-2%,?,-15%,-2%,-40%,-38%
Cc1ccc(NS(=O)(=O)c2cccc(C(=O)NC3CCN(Cc4ccccc4)CC3)c2)cc1,-13%,?,4.1µM*,5.8µM*,-39%,-17%
O=C(c1ccoc1)N1CCN(c2cc(-c3cccnc3)nc3cc(-c4cccc(Cl)c4)nn23)CC1,?,?,18µM*,7.3µM*,-33%,?
COc1ccc(CN2CCC(CO)(Cc3cccc(C(F)(F)F)c3)CC2)cc1Cn1cccn1,.,i,?,18µM*,-81%,?
COc1ccccc1C(=O)Nc1ccc(C(=O)OCc2cc(=O)n3nc(C4CC4)sc3n2)cc1,-4%,i,-15%,-20%,2%,0%
O=C(CN1CCCC1)N1c2ccccc2Sc2ccc(C(F)(F)F)cc21,-1%,i,?,?,-34%,2%

# Source: PubChem (National Center for Advancing Translational Sciences (NCATS))
